From PubChem BioAssay (NCI) come the findings set out here.

Among the test systems are BT-549 breast; MDA-MB-435 melanoma; SW-620 colon; MCF7 breast; HCT-116 colon; HCC-2998 colon; KM12 colon.
What all share (experiment): NCI-60 one-dose screen, 48 h (100 = growth as untreated, 0 = no growth, -100 = all killed)
What all share (conditions): 10 µM

The panel holds about 83,000 compounds, 20% with a hit somewhere; the sample as a whole holds those more often.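 How to read the values: 0–100, growth inhibition (40 = 60% inhibited); 0, no net growth; -100 to 0, cell death (-40 = 40% of starting cells died; -100 = all dead).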 Values without a mark were called inactive. Calls of active or inactive are those of the source. How the source made its calls: active means growth percent below 10; inactive means the rest.

Take `CS(=O)(=O)Nc1ccc(Nc2c3ccccc3nc3cc([N+](=O)[O-])ccc23)cc1`: the growth in the assay on BT-549 breast is 32.5%; with MDA-MB-435 melanoma, 39.7%; in the assay with SW-620 colon it was 7.02% (active); in the assay with MCF7 breast, 2.38% (active); with HCT-116 colon, 4.91% (active); in the assay with HCC-2998 colon, 32.3%. For the same compound, in the assay with KM12 colon, the growth was -35.7% (active).

With `O=C(Nc1cccc(-n2cc(-c3ccncc3)c(-c3ccc(O)c(Cl)c3)n2)c1)Nc1ccc(Cl)c(Cl)c1`, the growth was 1.9% (active) in the assay with BT-549 breast; -16.7% (active) in the assay with MDA-MB-435 melanoma; 6.85% (active) in the assay on SW-620 colon; -0.812% (active) in the assay on MCF7 breast; 1.72% (active) in the assay on HCT-116 colon; 20.5% in the assay with HCC-2998 colon. In the assay with KM12 colon, the growth is 0.41% (active).

With `COc1ccc(C2=Nc3c(C)nn(-c4ccccc4)c3NC(c3ccc(Oc4ccnc5cc(Cl)ccc45)c(OC)c3)C2)cc1` (centres undefined), the growth in the assay on BT-549 breast is 93%; in the assay with MDA-MB-435 melanoma, 80.4%; in the assay with SW-620 colon it was 81.7%; in the assay on MCF7 breast, 60.6%; in the assay with HCT-116 colon, 45.6%; in the assay with HCC-2998 colon it was 89.7%. Also, the growth in the assay on KM12 colon is 85.4%.

As for `COc1ccc(OC)c(NC(=O)c2sc3nc4c(cc3c2N)C(=O)CCC4)c1`, the growth in the assay with BT-549 breast was 93.7%; in the assay with MDA-MB-435 melanoma, 28.4%; with SW-620 colon it was 82.3%; with MCF7 breast it was 81.3%; in the assay with HCT-116 colon, 97%; in the assay with HCC-2998 colon it was 78.6%. In the assay on KM12 colon, the growth is 74.8%.

For the compound `CNc1ncc(-c2ccc(C(F)(F)F)cc2)c(NC2CCCCCC2)n1`, the growth in the assay with BT-549 breast is 90.9%; in the assay with MDA-MB-435 melanoma, 89.8%; with SW-620 colon it was 77.4%; in the assay with MCF7 breast, 67.6%; in the assay on HCT-116 colon it was 56%; in the assay on HCC-2998 colon, 91.1%. Further, the growth with KM12 colon is 74.1%.

In the case of `CCN(CC)CCC(CNc1c(C)cnc2cc(Cl)ccc12)c1ccc(Cl)cc1` (centres undefined), the growth in the assay with BT-549 breast is 67.7%; in the assay on MDA-MB-435 melanoma, -7.89% (active); in the assay on SW-620 colon, 51.2%; in the assay on MCF7 breast, 39.7%; in the assay on HCT-116 colon it was 23%; in the assay with HCC-2998 colon, 26.7%. The growth with KM12 colon is 79.8%.

As to `CCCC(F)C(=O)O` (centres undefined), the growth is 111% in the assay on BT-549 breast; 95.8% in the assay with MDA-MB-435 melanoma; 105% with SW-620 colon; 97.8% in the assay with MCF7 breast; 102% in the assay on HCT-116 colon; 111% with HCC-2998 colon. Besides, the growth with KM12 colon was 106%.

As to `COc1ccc2c(c1)O/C(=C\c1ncc([N+](=O)[O-])n1C)C2=O`, the growth with BT-549 breast is -36.8% (active); in the assay on MDA-MB-435 melanoma, -78.1% (active); with SW-620 colon, -20.8% (active); in the assay with MCF7 breast, 1.94% (active); in the assay on HCT-116 colon, 0.959% (active); in the assay with HCC-2998 colon it was -58.8% (active). Moreover, the growth in the assay on KM12 colon was -37.7% (active).

Turning to `COc1ccc(CN2CCC(N3CCCC3=O)c3cc(Cl)ccc32)cc1` (centres undefined), the growth with BT-549 breast is 67.6%; in the assay on MDA-MB-435 melanoma it was 119%; in the assay with SW-620 colon, 102%; in the assay on MCF7 breast, 100%; in the assay on HCT-116 colon, 96.8%; with HCC-2998 colon, 105%. In addition, in the assay with KM12 colon, the growth was 103%.

For the compound `COc1cc(-c2nnc(-c3c(-c4ccc(F)cc4)nc4ccccn34)o2)cc(OC)c1OC`, the growth was 66.1% in the assay on BT-549 breast; 93.5% in the assay on MDA-MB-435 melanoma; 90% in the assay with SW-620 colon; 73.3% in the assay on MCF7 breast; 34.1% in the assay with HCT-116 colon; 105% in the assay with HCC-2998 colon. In addition, in the assay on KM12 colon, the growth was 81.7%.

In the case of `O=C(Nc1ccc(Cl)cc1)N1NC(c2ccc(Cl)cc2)C=C1c1ccccc1` (centres undefined), the growth was 102% in the assay with BT-549 breast; 103% in the assay with MDA-MB-435 melanoma; 110% with SW-620 colon; 89.6% in the assay on MCF7 breast; 104% with HCT-116 colon; 97.5% in the assay with HCC-2998 colon. The growth in the assay with KM12 colon was 96.3%.

For the compound `O=C(O)CCCCSc1ncnc2nc[nH]c12`, the growth with BT-549 breast was 106%; with MDA-MB-435 melanoma it was 99.3%; in the assay on SW-620 colon, 109%; in the assay with MCF7 breast, 99.2%; in the assay with HCT-116 colon, 103%; in the assay on HCC-2998 colon, 108%. Further, the growth in the assay with KM12 colon was 102%.

Take `Cn1c([N+](=O)[O-])cnc1/C=C1\Oc2cc(Cl)ccc2C1=O`: the growth in the assay with BT-549 breast is -32.6% (active); with MDA-MB-435 melanoma, -78% (active); in the assay with SW-620 colon it was -47.3% (active); with MCF7 breast, 19%; in the assay on HCT-116 colon, 3.24% (active); in the assay with HCC-2998 colon, 4.36% (active). In addition, in the assay on KM12 colon, the growth is 1.65% (active).

As to `CN1CC[C@@H](c2c(O)cc(O)c3c(=O)cc(-c4ccccc4Cl)oc23)[C@@H](O)C1`, the growth in the assay on BT-549 breast was -22.8% (active); in the assay on MDA-MB-435 melanoma, -91.2% (active); with SW-620 colon, 9.83% (active); in the assay with MCF7 breast it was 9.53% (active); in the assay with HCT-116 colon, 8.46% (active); in the assay with HCC-2998 colon, -34% (active). In the assay on KM12 colon, the growth was -34% (active).

Regarding `Cc1cc(Nc2ccc(Cl)cc2)nc(NCCCNc2ccnc3cc(Cl)ccc23)n1`, the growth with BT-549 breast was -86.7% (active); in the assay on MDA-MB-435 melanoma, -88.6% (active); with SW-620 colon it was -67.4% (active); in the assay with MCF7 breast, -100% (active); with HCT-116 colon, -97.4% (active); in the assay with HCC-2998 colon it was -88.9% (active). In addition, in the assay with KM12 colon, the growth was -33.4% (active).

Consider `O=C(Nc1cccc(-n2cc(-c3ccncc3)c(-c3cc(O)cc(Cl)c3)n2)c1)Nc1ccc(Cl)c(C(F)(F)F)c1`, for which the growth with BT-549 breast was 47.6%; with MDA-MB-435 melanoma, 9.57% (active); with SW-620 colon, -33.6% (active); in the assay on MCF7 breast, 13.4%; in the assay with HCT-116 colon, 6.95% (active); in the assay on HCC-2998 colon, 34.3%. Further, in the assay on KM12 colon, the growth was 15.1%.

Take `O=C(Nc1ccc(Cl)c([N+](=O)[O-])c1)Nc1nc2ccccc2s1`: the growth in the assay on BT-549 breast was 88.3%; in the assay on MDA-MB-435 melanoma it was 89.4%; in the assay with SW-620 colon, 99.4%; in the assay on MCF7 breast, 79%; in the assay with HCT-116 colon, 66.3%; in the assay with HCC-2998 colon, 86.3%. In addition, the growth in the assay on KM12 colon was 106%.
